Shown are actives, neighbours in structure and some others; about 1.5% of the full set was active somewhere.
MEX-5 binding – MEX-5 zinc finger RNA-binding disruptors – biochemical, C. elegans, fluorescence polarization, MLPCN library, primary screen. Zinc finger protein mex-5 (Caenorhabditis elegans), Q9XUB2. MEX-5/FITC-TCR2 RNA binding; active compounds read low. activity score (negative = inhibition of binding), % at 10 µM. actives 0.38% (n = 300,000). AID 1832, 2009;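 active means inhibition past about -25% in most replicates, and total fluorescence under double the plate's negative control median, limit read from the data; inconclusive means replicates evenly split on the limit, or fluorescence at least double controls; inactive means too little inhibition in most replicates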;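 further: 0% = DMSO and -100% = 5 µM competing unlabeled TCR2 RNA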
GLD-1 RNA inh – GLD-1/TGE RNA complex disruptors, primary screen, biochemical, fluorescence polarization. purified GLD-1 + fluorescein TGE RNA. inhibition, % at 5.96 µM. actives 0.44% (n = 320,000);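 active means percent inhibition above a per-plate cutoff, the plate mean of test compounds plus 3 SD, cut at about 30% in these data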;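 further: 0% = DMSO wells with GLD-1 and probe and 100% = wells lacking GLD-1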
Bcl-xL primary – inhibitors of human Bcl-xL, primary screen, biochemical, fluorescence polarization, HTS. Bcl-2-like protein 1 (Homo sapiens), Q07817. GST-Bcl-xL / FITC-Bim BH3 peptide fluorescence polarization. inhibition, % at 10.9 µM. actives 0.7% (n = 320,000). AID 2129, 2009;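 active means inhibition above the mean of all tested compounds plus 3 SD, cutoff set per campaign, cut at about 30% in these data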;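 further: 0% = DMSO wells and 100% = unlabeled Bim-BH3 peptide competitor; inhibitors lower millipolarization by displacing the labeled peptide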
EBV gp42 inh – Epstein-Barr virus gp42 inhibitors, primary screen, biochemical, uHTS, fluorescence polarization; actives 0.42% (n = 220,000); Glycoprotein 42 (Epstein-Barr virus (strain AG876)), Q1HVG2; Fluorescence polarization binding assay, mP read-out; inhibition, % (tested at 21.74 µM); AID 1085, 2008; in the data active means inhibition above about 50%
Target sequence (Q1HVG2 whole entry, looked up): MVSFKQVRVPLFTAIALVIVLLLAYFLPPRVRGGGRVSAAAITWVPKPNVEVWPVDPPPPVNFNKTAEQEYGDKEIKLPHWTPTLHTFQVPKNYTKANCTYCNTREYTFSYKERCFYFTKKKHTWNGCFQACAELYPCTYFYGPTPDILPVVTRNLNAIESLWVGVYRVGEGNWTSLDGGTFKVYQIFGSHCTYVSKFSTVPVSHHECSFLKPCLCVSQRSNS
eLon inh – inhibitors of E. coli Lon protease, primary screen, biochemical, fluorescence polarization. P0A9M0. purified E. coli Lon protease. inhibition, % at 7.94 µM. actives 0.42% (n = 360,000). AID 602123, 2011; in the data active means inhibition above about 13%, passing the limit was not always enough;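 further: 0% = enzyme with probe and DMSO and 100% = no enzyme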
MCL1 BIM primary – inhibitors of MCL1 binding to BIM-BH3, primary screen, biochemical, fluorescence polarization. Induced myeloid leukemia cell differentiation protein Mcl-1 (Homo sapiens), Q07820. GST-MCL1 / FITC-Bim-BH3 fluorescence polarization. inhibition, % at 10.9 µM. actives 0.68% (n = 320,000);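 active means inhibition above the mean inhibition of all tested compounds plus 3 SD, set per campaign, cut at about 40% in these data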;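 further: 0% = DMSO wells and 100% = unlabeled Bim-BH3 peptide control; higher means more loss of mP so more displacement of Bim peptide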
The depositor's hits bear a star; ? = inconclusive; . = no result given.

SMILES	MEX-5 binding	GLD-1 RNA inh	Bcl-xL primary	EBV gp42 inh	eLon inh	MCL1 BIM primary
CCOc1ccc(-c2nn(-c3ccccc3)cc2/C=C2\SC(=S)N(C3CCS(=O)(=O)C3)C2=O)cc1 (stereo unspecified)	-31*	0	0	69*	-6	3
N#Cc1c(C#N)c(O)c2ccccc2c1O	-23	16	45*	68*	4	44*
CSc1sccc1/C=C(/C#N)C(=O)c1ccco1	-27*	-2	-1	.	3	0
COc1cc(C(=O)NC(=S)NNC(=O)c2cnccn2)cc(OC)c1OC	-47*	5	6	1	3	15
C[C@H](NC(=O)C1CC(=O)N(c2ccc3c(c2)OCCO3)C1)C(=O)NC1CCCC1 (stereo partly specified)	-1	0	4	.	-10	-1
Cc1ccc([N+](=O)[O-])cc1N=Nc1c(-c2ccc([N+](=O)[O-])cc2)[nH]n(C(N)=S)c1=O	1	.	.	107*	-2	.
O=C(O)c1ccc2c(c1)NC(=O)C(N1CCCC1)S2 (stereo unspecified)	-12	26	32*	33	-10	41*
CN(C)Cc1csc(Nc2ccc(C(=O)c3ccccc3)cc2)n1	.	.	.	.	-4	.
C[C@H](CO)N1C[C@H](C)[C@@H](CN(C)Cc2ccc3c(c2)OCO3)Oc2ccc(NS(C)(=O)=O)cc2C1=O	.	-6	.	.	-20	.
CN1CCCc2cc(C=O)ccc21	-6	4	31*	-6	0	30
Cc1ccc(NC(=O)CCN2CCC(C(N)=O)CC2)cc1	0	1	-1	.	-3	-3
CC1CCC(N(CCCN)Cc2ccco2)CC1C (stereo unspecified)	1	-1	5	-20	0	10
O=C(NC1CC1)c1cccc2c1C(=O)c1ccc(N3CCC(Cc4ccccc4)CC3)cc1S2(=O)=O	.	45*	.	.	-99	.
CN(C)c1ccc2nc3ccc(=[N+](C)C)cc-3sc2c1	-33*	8	5	-5	5	18
Nc1nn2c(-c3ccccc3)cc(=O)[nH]c2c1N=Nc1ccc(Br)cc1	.	.	.	60*	-8	.
O=C(NNC(=O)c1ccccc1[N+](=O)[O-])c1ccccn1	-29*	-5	-7	-1	-5	-1
CC(=O)c1c(-c2ccccc2)c2cc(Cl)ccc2n(C)c1=O	-1	0	0	.	-10	0
O=S(=O)(c1ccc(Br)cc1F)N1CCC(O)CC1	.	.	.	.	-8	.
CC(=O)Nc1ccc(N=Cc2c(O)c(C(=O)Nc3ccccc3)cc3ccccc23)cc1	-14	-74	-2	136*	.	-79
CCCNS(=O)(=O)c1ccc(CCC(=O)NCc2ccc3c(c2)OCO3)cc1	-36*	-3	0	-5	-3	-2
CC(NC(=O)NC(=O)c1cccc([N+](=O)[O-])c1)C1CC1 (stereo unspecified)	2	.	.	.	7	.
CCn1c(SCc2ccc(C(=O)Nc3nccs3)cc2)nnc1-c1ccc(N)cc1	2	11	5	53*	2	6
O=C(N=Nc1ccc(NOC(=O)c2ccccc2Br)cc1)c1ccccc1O	-1	-1	16	51*	.	19
O=C1/C(=C/c2ccc(S(=O)(=O)O)cc2S(=O)(=O)O)CCc2ccccc21	.	.	.	.	-6	.
Cc1ccc(OCC(=O)NCCCNC(=O)c2ccncc2)cc1C	3	7	1	.	6	2
Cc1[nH]nc2c1C1(CCN(Cc3ccccc3)CC1)C(C#N)=C(N)O2	-2	17	40*	17	-9	39
Cc1ccc(O)c(N=CC2=C(O)c3ccccc3C2=O)c1	-22	14	38*	21	-10	43*
O=C(O)COc1ccc(/C=C/c2nc(-c3ccccc3O)n[nH]2)cc1	-101*	10	8	.	-14	5

Screening data deposited in PubChem by several laboratories.
